# PHOSPHO1 inh: PubChem AID 1565; hit rate 1.1% among 290,000; recombinant PHOSPHO1, absorbance phosphatase assay; inhibition, % at 13.3 µM; in the data active = inhibition above about 60%
# Target sequence (Q8TCT1 whole entry, looked up): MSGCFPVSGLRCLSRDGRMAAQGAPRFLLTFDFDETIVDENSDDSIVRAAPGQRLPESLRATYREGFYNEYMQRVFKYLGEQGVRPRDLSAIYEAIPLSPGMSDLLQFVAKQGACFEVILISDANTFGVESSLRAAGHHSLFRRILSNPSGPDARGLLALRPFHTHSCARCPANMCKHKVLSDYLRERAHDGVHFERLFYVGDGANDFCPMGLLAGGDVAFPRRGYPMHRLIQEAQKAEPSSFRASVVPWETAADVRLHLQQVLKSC
# A3A deaminase: APOBEC3A ssDNA deaminase inhibitors, primary screen, selectivity assay for APOBEC3G inhibitor project, biochemical, FAM/TAMRA oligo cleavage fluorescence; DNA dC->dU-editing enzyme APOBEC-3A (Homo sapiens), P31941; recombinant A3A, FAM/TAMRA ssDNA deamination fluorescence; inhibition, % at 20 µM; hit rate 0.41% among 330,000;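 active = at least 40% inhibition at 20 µM here, with at most 30% in a related deaminase screen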;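 also: plate controls were A3A with DMSO for no effect and wells lacking A3A enzyme for full effect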
# Target sequence (P31941 whole entry, looked up): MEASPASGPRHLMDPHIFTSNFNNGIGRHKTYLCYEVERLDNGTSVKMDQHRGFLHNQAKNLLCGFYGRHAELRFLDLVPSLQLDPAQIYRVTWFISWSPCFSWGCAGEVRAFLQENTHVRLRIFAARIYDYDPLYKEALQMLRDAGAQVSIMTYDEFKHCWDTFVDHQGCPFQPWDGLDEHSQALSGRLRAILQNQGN
# APOBEC3G inh: APOBEC3G DNA deaminase inhibitors, primary screen, biochemical, fluorescence, single-stranded DNA substrate, uHTS | recombinant A3G, ssDNA deamination FAM/TAMRA fluorescence | inhibition, % at 20 µM | hit rate 0.28% among 330,000 | DNA dC->dU-editing enzyme APOBEC-3G (Homo sapiens), Q9HC16;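 active = inhibition of at least 40% at 20 µM, with no more than 30% in the related APOBEC3A deaminase screen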;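 also: plate controls were DMSO wells with A3G for no effect and wells lacking A3G enzyme for full effect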
# MITF act: activators of MITF-driven TRPM1 promoter reporter, primary screen, cell-based, SK-MEL-5, luciferase, single point; activation, % at 12.5 µM; hit rate 0.75% among 300,000; SK-MEL-5 TRPM1-promoter luciferase, 24 h; % of positive control, neutral wells = 0; AID 588334, 2011;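 active = mean activation of at least 80% with every replicate also reaching 80%; inconclusive = mean reaches 80% but some replicate falls short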;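 also: 0% = neutral control wells and 100% = parthenolide positive control wells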
# esBAF inh: Bmi1 luciferase reporter increase in mESCs, primary screen, esBAF inhibitor project, mouse ES cells, Bmi1 luciferase knock-in, single point; 24 h; 100% = twice the neutral-well signal; hit rate 2% among 350,000; reporter increase, % at 12.5 µM; in the data active = activation above about 40%; inconclusive = no clear call, values can overlap the other calls;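 also: 0% = median of the plate's neutral control wells and 100% = double that signal; a rise in the Bmi1 reporter signal indicates esBAF inhibition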
# Wnt bcat act: Wnt/beta-catenin pathway activators, primary screen, cell-based, plate reader, single point; activation, % at 9.35 µM; Wnt/beta-catenin reporter cell assay, activator; hit rate 1.2% among 300,000; in the data active = activation above about 30%, passing the limit was not always enough; inconclusive = no clear call, values can overlap the other calls;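 also: 0% = neutral control wells and 100% = positive control wells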
# * hit, by the source's call; ? = inconclusive; · = no result given. Only some compounds are listed: those with a hit (about 3.6% of all), similar ones and a draw of the others.
SMILES,PHOSPHO1 inh,A3A deaminase,APOBEC3G inh,MITF act,esBAF inh,Wnt bcat act
O=S(=O)(Cc1ccccc1)N1CCCCN2[C@H](CO)[C@@H](c3ccc(-c4ccc(F)cc4)cc3)[C@@H]2C1,·,·,·,·,0,·
Cc1ccc(S(=O)(=O)N(C)C[C@H]2Oc3ccc(NS(=O)(=O)c4cccs4)cc3C(=O)N([C@H](C)CO)C[C@H]2C)cc1,·,·,·,·,4,·
O=C(COC(=O)C12CC3CC(CC(O)(C3)C1)C2)Nc1ccccc1OC(F)F,27,-2,-5,·,-3,-4
Cc1ccc(S(=O)(=O)Nc2ccccc2C(=O)NCC2CCCO2)cc1 (stereo unspecified),43,-3,-6,·,·,2
C[C@@H]1CN([C@H](C)CO)S(=O)(=O)c2ccc(-c3ccccc3)cc2O[C@H]1CN(C)C(=O)Cc1ccccc1,·,·,·,·,-4,·
C[C@H](CO)N1C[C@H](C)[C@@H](CN(C)S(=O)(=O)c2cn(C)cn2)Oc2ccc(NS(=O)(=O)c3ccc(F)cc3)cc2CC1=O,·,·,·,·,2,·
Cc1ccc(-c2nc(NCc3ccco3)n(C(=O)c3ccco3)n2)cc1,-16,2,-8,60,60*,15
Cc1ccc(/C=N/NC(=O)c2cccs2)s1,0,1,3,62,50*,·
COc1ccc(C(=O)N2CCn3c2nc2ccccc23)cc1,-10,2,-5,78,?,23
Nc1c2c(nc3sc4c(c13)CCCC4)-c1ccccc1CC2,24,-1,-8,·,-14,42*
COc1ccccc1NC(=O)N1CC[C@@H]2[C@H]1c1cc(-c3ccccc3)ccc1N(C)[C@H]2CO,·,·,·,·,-2,·
CCOC(=O)c1ccc2c(c1)nc(SC/C(O)=C(\C#N)c1nc3ccccc3[nH]1)n2CC,88*,21,12,-20,-2,·
COc1ccc(-c2csc(N3CCSCC3)n2)cc1,·,2,-3,75,47*,?
COC(=O)c1sccc1NC(=O)Nc1cccc(C)c1,22,-1,-3,19,95*,12
COCC(=O)Nc1ccc2c(c1)OC[C@@H](C)N(Cc1cccnc1)C[C@H](C)[C@@H](OC)CN(C)C2=O,·,·,·,·,-6,·
O=C(Cc1ccccc1)N[C@@H]1C=C[C@H](CC(=O)N2CCOCC2)O[C@@H]1CO,·,·,·,·,0,·
c1cc2c(cc1Nc1nc(-c3ccc4c(c3)OCO4)cs1)OCCO2,27,-1,4,·,21,·
COc1ccccc1-c1nnc(SCCN2CCOCC2)n1-c1ccc(C)cc1,69*,3,1,·,-2,·
CN(C)CC(O)c1ccc(C=Cc2ccc(Cl)cc2)cc1 (stereo unspecified),·,·,·,-78,49*,?
CNC[C@H]1Oc2cc(-c3ccncc3)ccc2S(=O)(=O)N([C@H](C)CO)C[C@@H]1C,·,·,·,·,-3,·
NC(=O)c1ccccc1NC(=O)/C=C/c1cccc(Cl)c1,18,0,-7,·,76*,·
CCc1nc(C)cn1S(=O)(=O)c1ccc(Br)cc1,46,0,-7,-5,-3,51*
O=C(NCCSc1ccccc1)c1cccnc1,-4,-2,-8,56,58*,·
COc1ccc(S(=O)(=O)Nc2ccc3c(c2)C(=O)N([C@@H](C)CO)C[C@H](C)[C@H](CN(C)S(=O)(=O)c2ccc(C)cc2)OCCCC[C@H](C)O3)cc1,·,·,·,·,20,·
CCCC#Cc1ccc2c(c1)O[C@H](CN(C)C(=O)C1CCC1)[C@H](C)CN([C@@H](C)CO)S2(=O)=O,·,·,·,·,-7,·
SMILES,PHOSPHO1 inh,A3A deaminase,APOBEC3G inh,MITF act,esBAF inh,Wnt bcat act
O=C(C[C@@H]1CC[C@@H](NS(=O)(=O)c2ccc(F)cc2)[C@H](CO)O1)N1CCc2ccccc2C1,·,·,·,·,8,·
CNc1nc(C)c(C(=O)OCc2ccccc2)s1,11,1,2,·,75*,14
Cc1cc(C)n2nc(SCC(=O)c3cc(C)n(-c4cc(C)on4)c3C)nc2n1,102*,-3,-6,-12,3,-6
COc1cc(NC(=O)C(C)C)ccc1NC(=O)c1cc2ccccc2o1,45,-3,-3,84*,60*,13
Cc1ccc(S(=O)(=O)N(C)C[C@@H]2OCCCC[C@H](C)Oc3ccc(NC(=O)Cc4ccccc4)cc3C(=O)N([C@H](C)CO)C[C@@H]2C)cc1,·,·,·,·,5,·
O=C(Nc1ccc(Br)cc1F)c1ccncc1,17,-3,-2,18,22,·
COCc1cn(CC[C@@H]2CC[C@@H](NC(=O)Cc3cccnc3)[C@H](CO)O2)nn1,·,·,·,·,0,·
O=C(Nc1ccc(F)cc1)c1ccc2nc[nH]c2c1,11,3,5,26,·,4
Cc1cccc(C(=O)Nc2sc(C)c(-c3ccccc3)c2C#N)c1,-17,1,0,64,49*,·
COc1ccc(-c2ccc(C(=O)Nc3ccc(Cl)cc3)c3occc23)c(C)c1,·,·,·,·,80*,5
O=C(N/N=C/c1cccc2ccccc12)c1cccs1,52,-3,-8,56,67*,34*
CCn1c(SCC(=O)c2ccc3c(c2)Cc2ccccc2-3)nnc1-c1ccc(N)cc1,7,-3,-6,0,27,·
COc1ccc(N/C=C\C(=O)c2ccc3ccccc3c2)cc1,46,-5,-1,·,43*,10
CN(C)Cc1c(O)ccc2c(=O)c(-c3ccc(Cl)cc3)coc12,-11,-3,-1,22,64*,-2
O=C(NC(=O)c1ccccc1)Nc1ccccn1,68*,-9,-2,-81,-77,-6
COc1cccc(C(=O)Nc2ccc3c(c2)OC[C@@H](C)N(CCc2ccccc2)C[C@@H](C)[C@H](OC)CN(C)C3=O)c1,·,·,·,·,64*,·
O=C(Nc1cccnc1)c1cc(-c2ccc(Cl)cc2)on1,-17,-2,-10,129*,15,41*
CCCN(C)C[C@H]1Oc2cc(/C=C/c3ccccc3)ccc2S(=O)(=O)N([C@H](C)CO)C[C@H]1C,·,·,·,·,-5,·
CCOc1cc(/C=N/Nc2ncnc(Cl)c2N)ccc1O,6,5,-1,51,57*,·
CC[n+]1ccccc1/C=C/c1ccc(N(C)C)cc1,9,·,·,-37,·,·

# Compound activity deposited in PubChem by several laboratories.
